This is an account of results in PubChem BioAssay AID504648 (National Center for Advancing Translational Sciences (NCATS), 2011).

The whole screen tested about 390,000 compounds, of which about 610 (0.16%) were called active. Inconclusive results (about 4%) are left out. The entries come from a sample that favours actives as a whole. Unmarked numbers belong to inactive results. The call rests on the fitted dose curve; in most records, active means well fitted inhibition curve with a large enough effect; inconclusive means small, poorly fitted or top-dose-only effect, or effect the other way, or another doubt; inactive means no such curve, though single readings can be large or run the other way.
On the % scale 0 is the no-effect control and ±100 the full control effect; potency means the concentration at half of the fitted maximal effect.

This assay in a line: Nrf2 qHTS screen for inhibitors: counterscreen for cytotoxicity. The conditions noted are these: A549 ARE-Fluc cells, CellTiter-Fluor viability, 18-24 h; series mostly up to 46 µM; activity change, negative = cytotoxicity: at the top concentration. The source says: NIH Molecular Libraries Probe Production Network [MLPCN]
NIH Chemical Genomics Center [NCGC]
Assay Provider: Shyam Biswal, Johns Hopkins University
Nrf2 is a transcription factor that maintains cellular redox homoestasis and protects cells from xenobiotics. Nrf2 binds to the antioxidant response element (ARE) to induce gene expression of a broad spectrum of genes that encode for antioxidants. […] Finding a small molecule that act as an inhibitor of Nrf2 function would represent a novel therapeutic target that could lead to improvement in survival of patients undergoing chemo- and/or radio- therapy.
So here we implemented a counterscreen to weed out the cytotoxic compounds.
1. Shibata, T., et al., Genetic Alteration of Keap1 Confers Constitutive Nrf2 Activation and Resistance to Chemotherapy in Gallbladder Cancer. Gastroenterology, 2008.
2. Sjoblom, T., et al., The consensus coding sequences of human breast and colorectal cancers. Science, 2006. 314(5797): p. 268-74.
NCGC Assay Protocol Summary:
A concentration-response assay was performed with A549 ARE_Fluc cells which are suspended in 5% FBS OPTI-MEM. Five uL were dispensed into 1536-well white TC-treated plate using the Kalypsys dispenser to achieve a density of 5000 cells/well in all columns except column 1. The plate is incubated at 37deg C at 5% CO2 for 2 hours before 23 nL of compounds are added with the Kalypsys pin tool equipped with a 1,536-pin array containing 10-nL slotted pins (FP1S10, 0.457-mm diameter, 50.8 mm long; V&P Scientific). The control compounds Budesonide and Staurosporine are both added at a concentration of 2mM and Budesonide is also added as a 1:10 titration, starting at 200uM, to achieve dose-response. After an 18-24 hour incubation at 37deg C at 5% CO2, 5ul of medium is added to column 1. Afterwards 1ul of 5x of CellTiter-Fluor (Promega) is added to every well. The plate is then incubated at 37deg C at 5% CO2 for 30 minutes before they are read on the ViewLux (Perkin Elmer) for a fluorescent read Ex=405(10)/Em=525(10) for a 3 second exposure, 2x binning, and high gain. Then 3 uL of 3x BugLite is dispensed into all wells and the plate is incubated at ambient room temperature for 15 minutes. Afterwards another ViewLux read is performed using the clear filter to get a luminescent read with the settings of 40 second exposure, 2x binning, and high gain. Cytotoxicity is assessed through the first fluorescent read and then biochemical activity against Nrf2 is measured in the luminescent read.
As for `Cc1cc(C)n2ncc(C(=O)N3CCCC3)c2n1`, the “activity change, negative = cytotoxicity” value was 1.39%.
As for `CCOC(=O)CNC(=O)c1cc2c(=O)n3cccc(C)c3nc2s1`, the “activity change, negative = cytotoxicity” value was -10.8%.
As to `N#CN1CCC(NC(=O)c2ccc(F)cc2)CC1`, the “activity change, negative = cytotoxicity” value is 0.665%.
On the same count and under the same terms, with `C/C(Cc1ccccc1)=N\NC(=O)CNC(=O)c1ccccc1Cl` the figure was 0.489%.
As for `O=C(NC(Nc1nc2ccc([N+](=O)[O-])cc2s1)(C(F)(F)F)C(F)(F)F)c1ccccc1`, the Potency was 10.3 µM (active).
With `O=S(=O)(Nc1cccc2cccnc12)c1cccc2cccnc12`, the “activity change, negative = cytotoxicity” value is -15.4%.
For `CCOC(=O)CC1C(=O)NCCN1c1nc2c(C)cccn2c(=O)c1/C=C1\SC(=S)N(C(C)CC)C1=O` (centres undefined), the Potency is 20.6 µM (active).
`C=C1CCN(C(CC(C)C)C(=O)N2CCOCC2)S(=O)(=O)c2ccccc21` (centres undefined): the “activity change, negative = cytotoxicity” value is 5.21%.
Regarding `Cc1noc(C)c1-c1ccc2ncnc(NCc3ccc4[nH]ccc4c3)c2c1`, the “activity change, negative = cytotoxicity” value is -2.7%.
Same read-out and setting: for `COc1ccc(-c2nc(=N)sn2-c2ccccc2)cc1` the value was -0.495%; for `Cc1cc(C)n2ncc(C(=O)Nc3cccc(C#N)c3)c2n1`, -5.38% [at 9.26 µM].
On the same count and under the same terms, for `O=C(c1ccco1)N(Cc1cccs1)c1ccc(O)cc1` the value was 18.3%; for `COc1ccc(C(CCN2CCOCC2)c2c(OC)cc(OC)c3c2OC(=O)CC3c2ccc(OC)cc2)cc1` (centres undefined), -15.8%; for `O=C(CNC(=O)c1ccc(Cl)cc1Cl)OC(C(=O)Nc1cc(C(F)(F)F)ccc1Cl)c1ccccc1` (centres undefined), 4.24%.
In the case of `Cc1ccc(/C=C2/SC(=S)N(CCC(=O)NCCCN3CCOCC3)C2=O)cc1`, the Potency is 14.6 µM (active).
As for `COc1ccc(Cn2c(C(=O)O)c(CNCc3cccc(OC)c3)c3ccc(C)cc32)cc1`, the Potency was 8.2 µM (active).
With `CCN(CC)C(=O)CSc1nc2ccsc2c(=O)n1Cc1ccccc1Cl`, the “activity change, negative = cytotoxicity” value is -0.0336%.
The same measure, in the same setting: for `O=C1C(F)N([S+](=O)([O-])c2ccc3c(c2)OCCO3)CCN1[S+](=O)([O-])c1c(F)cccc1F` (centres undefined) the value was 1.53%; for `COc1ccc(-c2ccc(OC)c(C3C4C=CCC(C)C4C(=O)N3Cc3ccccc3)c2)cc1C` (centres undefined), 9.58%.
As to `CCOc1cc(-c2nnc(SCC(=O)NC3CCCC3)nc2-c2ccc(OC)c(OCC)c2)ccc1OC`, the “activity change, negative = cytotoxicity” value is 0.646%.
Same read-out and setting: for `COc1ccc(NC(=O)CSc2nc3ccccc3n2CC(=O)N2CCCCC2C)cc1` (centres undefined) the value was 2.61%.
Still for that read-out and setting: with `Cc1ccc(C)c(N2CCN(C(=O)Cn3nc(C)c4sc5ccccc5c4c3=O)CC2)c1` the figure was -0.191%.
Regarding `CCCCCCC1(C)NC(c2ccc3c(c2)OCO3)=CC(c2ccccc2O)N1` (centres undefined), the “activity change, negative = cytotoxicity” value was 1.15%.
The same measure, in the same setting: with `COc1ccccc1CNc1ccc(-c2nc(-c3ccccc3C)no2)cc1[N+](=O)[O-]` the figure was -0.21%; with `C/C(=N/NC(=O)CSc1ccccn1)c1ccc([N+](=O)[O-])cc1`, -8.17%.
Regarding `Cc1cccc(NC(=O)c2ccc3nc(C(C)C)oc3c2)c1C`, the “activity change, negative = cytotoxicity” value was -2.46%.
`O=C1Nc2ccc(Br)cc2/C1=N/N=C/C1=C(N2CCOCC2)C(=C\c2ccccc2)/CC1`: the Potency is 18.4 µM (active).
In the case of `C=CCCN(C(Cc1ccccc1)C(=O)OC)S(=O)(=O)c1cc(Br)ccc1Br` (centres undefined), the Potency result is “inactive”.
On the same count and under the same terms, for `CCOc1ccc(CC(=O)NCCc2csc3nc(-c4ccccc4F)nn23)cc1` the value was “inactive”; for `CCOc1ccc(-c2n[nH]c3c2C(c2ccccc2OC)N(c2ccc(Br)cc2)C3=O)cc1` (centres undefined), “inactive”; for `O=C(/C=C/c1ccc([N+](=O)[O-])o1)NNC(=O)c1ccc(F)cc1`, 14.6 µM (active).
Consider `CC(=O)N1CCCc2ccc(NS(=O)(=O)c3ccc(F)cc3F)cc21`, for which the “activity change, negative = cytotoxicity” value is -2.91%.
On the same count and under the same terms, with `COc1ccc(-c2ccc(C3C4C=CCCC4(C)C(=O)N3Cc3ccccc3)c(F)c2)cc1OC` (centres undefined) the figure was -6.6%; with `CCCS(=O)(=O)Nc1cccc(-c2cn3ccsc3n2)c1`, -0.488%.
Still for that read-out and setting: for `CCOc1ccc(NC(=O)CSc2nnc3c(n2)[nH]c2ccc(S(=O)(=O)N4CCOCC4)cc23)cc1` the value was 5.87%; for `O=C(NNC(=O)c1cccc(S(=O)(=O)Nc2ccc(Cl)cc2)c1)c1ccc(=O)[nH]c1`, 7.7%.
On the same count and under the same terms, for `Cc1ccc(-c2nc(CS(=O)(=O)CC(=O)NCc3ccccc3Cl)c(C)o2)cc1` the value was -3.48%.
For the molecule `COc1cccc2c1C(=O)c1c(O)c3c(c(O)c1C2=O)CC(O)(C(C)=NNC(=O)c1ccc(Cl)c(Cl)c1)CC3OC1CC(N)C(O)C(C)O1` (centres undefined), the Potency is 11.6 µM (active).
As for `Cc1ccc(NC(=O)c2cc(S(=O)(=O)NCCC3=CCCCC3)ccc2F)cc1C`, the “activity change, negative = cytotoxicity” value is -27.7%.
As for `Cc1noc(C)c1-c1ccc2ncnc(NCc3ccc(F)c(F)c3)c2c1`, the “activity change, negative = cytotoxicity” value was 4.64%.
Still for that read-out and setting: with `CCO/C=C1\C(=O)N(c2ccc(OCC)cc2)C(=O)c2ccccc21` the figure was 1.75%; with `O=C(CNC(=O)c1ccc(Cl)c(C(F)(F)F)c1)OC(C(=O)Nc1cc(C(F)(F)F)ccc1Cl)c1ccccc1` (centres undefined), 6.99%; with `CCOC(=O)C1CCN(c2ncnc3c2c(-c2ccccc2)cn3-c2cccc(C)c2)CC1`, -2.99%.
Still for that read-out and setting: with `COc1cc(NS(=O)(=O)c2ccc3c(c2)OCC(C(=O)N2CCCC2)O3)cc(OC)c1` (centres undefined) the figure was 11.7%; with `CSc1ncc(Cl)c(C(=O)Nc2ccc(S(=O)(=O)N3CCCC(C)C3)cc2)n1` (centres undefined), -5.22%.
On to `Cc1ccc(NC(=S)N2CCN(c3ncccn3)CC2)cc1C`, for which the “activity change, negative = cytotoxicity” value is 7.48%.
The same measure, in the same setting: with `CC(Nc1ncnc2ccc(-c3ccc4c(c3)OCO4)cc12)c1ccco1` (centres undefined) the figure was -4.09%.
Take `NS(=O)(=O)c1ccc(-c2ccc(/C=C3\SC(=O)NC3=O)o2)cc1`: the Potency is 11.6 µM (active).
Turning to `CC(=O)Nc1ccc(C(=O)Nc2cccc(S(=O)(=O)NC3=NCCC3)c2)cc1`, the “activity change, negative = cytotoxicity” value was -0.73%.
On the same count and under the same terms, with `COC(=O)CCc1ccccc1S(=O)(=O)N(CCC(=O)OC)Cc1ccccc1` the figure was -2.64%.
Take `COC(=O)Cc1csc(/N=C/c2c(O)n(-c3cccc(C(F)(F)F)c3)c(=O)c3ccccc23)n1`: the “activity change, negative = cytotoxicity” value is -0.417%.
The same measure, in the same setting: with `COc1ccc(Cn2c(=O)[nH]c3cc(C(=O)N4CCN(C(=O)c5ccco5)CC4)ccc3c2=O)cc1` the figure was 0.466%.
Regarding `COc1ccc(-c2nnc(SCC(=O)Nc3ccccc3C)o2)cc1OC`, the “activity change, negative = cytotoxicity” value was 8.42%.
Same read-out and setting: for `COc1ccc(C(=O)NC(=S)N2CCNC(=O)C2CC(=O)OC(C)C)cc1` (centres undefined) the value was -0.593%.
For `CN(C)c1ccc(Nc2c3c4c(cccc4n(C)c2=O)C(=O)c2ccccc2-3)cc1`, the Potency was 14.6 µM (active).
On the same count and under the same terms, with `COc1ccc2c(c1OC)C(=O)OC2Nc1nc(-c2ccccc2)cs1` (centres undefined) the figure was 20.6 µM (active).
For the molecule `O=C(CSc1nnc(-c2ccccc2F)o1)Nc1cccc(C(F)(F)F)c1`, the “activity change, negative = cytotoxicity” value is 0.119%.
On the same count and under the same terms, with `O=C1CSC2(C(=O)N(Cc3ccccc3)c3ccccc32)N1c1cccc(F)c1` (centres undefined) the figure was -6.81%; with `COc1ccc(S(=O)(=O)N2CCCC(C(=O)Nc3ccc(NC(=O)c4ccccn4)cc3)C2)cc1` (centres undefined), -6.09%.
